Read-out in test [1]: Cyclin Dependent Kinase Inhibitor 1A (CDKN1A), CDKN1A (gene 1026)
Description: LTEA_HepaRG_CDKN1A: Life Technologies and Expression Analysis (LTEA) Assay for Cyclin Dependent Kinase Inhibitor 1A (CDKN1A) using HepaRG (AID 2283450). Conditions: mRNA level, 48 h; actives raise or lower the signal. In outline:
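Differentiated HepaRG cells in serum-free induction medium, exposed 48 h in duplicate to eight half-log concentrations up to 100 uM in 0.5% DMSO. mRNA measured by TaqMan qRT-PCR, normalized to ACTB, GAPDH, POLR2A; bidirectional fit versus DMSO.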

Read-out in test [2]: Cyclin D1 (CCND1), CCND1 (gene 595)
Description: LTEA_HepaRG_CCND1: Life Technologies and Expression Analysis (LTEA) Assay for Cyclin D1 (CCND1) using HepaRG (AID 2283451). Conditions: mRNA level, 48 h; actives raise or lower the signal. In a few lines:
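Differentiated HepaRG cells exposed 48 h in serum-free induction medium to eight half-log concentrations from 100 uM top, 0.5% DMSO, duplicates. CCND1 mRNA measured by Fluidigm TaqMan qRT-PCR, normalised to ACTB, GAPDH, POLR2A; bidirectional fit.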

Read-out in test [3]: catalase (CAT), CAT (gene 847)
The test can be described thus: LTEA_HepaRG_CAT: Life Technologies and Expression Analysis (LTEA) Assay for catalase (CAT) using HepaRG (AID 2283452). Conditions: mRNA level, 48 h; actives raise or lower the signal. In outline:
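Differentiated HepaRG cells in serum-free induction medium were dosed 48 h in duplicate, eight half-log concentrations from 100 uM in 0.5% DMSO. Transcript measured by TaqMan qRT-PCR, normalised to ACTB/GAPDH/POLR2A, fitted bidirectionally against DMSO.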

Read-out in test [4]: flavin-containing dimethylaniline monooxygenases 3 (FMO3), FMO3 (gene 2328)
The test can be described thus: LTEA_HepaRG_FMO3: Life Technologies and Expression Analysis (LTEA) Assay for flavin-containing dimethylaniline monooxygenases 3 (FMO3) using HepaRG (AID 2283453).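 On AC50: FMO3 transcript by TaqMan qRT-PCR normalized to ACTB GAPDH and POLR2A.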 The note with it: mRNA level, 48 h; actives raise or lower the signal. In a few lines: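 HepaRG, 48 h exposure, 8-pt half-log series from 100 uM, 0.5% DMSO vehicle, duplicates; FMO3 transcript by Fluidigm TaqMan qRT-PCR, housekeeping-normalized; gain/loss fit vs DMSO.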

Read-out in test [5]: Cytochrome P450 (CYP1A1), CYP1A1 (gene 1543)
Description: LTEA_HepaRG_CYP1A1: Life Technologies and Expression Analysis (LTEA) Assay for Cytochrome P450 (CYP1A1) using HepaRG (AID 2283454). The note with it: mRNA level, 48 h; actives raise or lower the signal. In outline:
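Differentiated human HepaRG cells, after 48 h plating, exposed in duplicate for 48 h in serum-free induction medium to 8 half-log concentrations up to 100 uM in 0.5% DMSO. CYP1A1 mRNA by qRT-PCR, normalized to ACTB/GAPDH/POLR2A; bidirectional fit versus DMSO.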

Read-out in test [6]: CFLAR gene, CFLAR (gene 8837)
Description: LTEA_HepaRG_CFLAR: Life Technologies and Expression Analysis (LTEA) Assay for CFLAR gene using HepaRG (AID 2283455). Conditions: mRNA level, 48 h; actives raise or lower the signal. In outline: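 HepaRG cells were plated for 48 h, switched to serum-free induction medium, then exposed in duplicate for 48 h to 8 concentrations (top 100 uM, half-log steps, 0.5% DMSO). CFLAR mRNA was measured by qRT-PCR, normalized to ACTB, GAPDH and POLR2A.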

Read-out in test [7]: Forkhead box O1 (FOXO1), FOXO1 (gene 2308)
The test can be described thus: LTEA_HepaRG_FOXO1: Life Technologies and Expression Analysis (LTEA) Assay for Forkhead box O1 (FOXO1) using HepaRG (AID 2283456). Conditions: mRNA level, 48 h; actives raise or lower the signal. In outline: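 Differentiated human HepaRG cells in serum-free induction medium were exposed in duplicate for 48 h to eight half-log concentrations (top 100 uM, 0.5% DMSO). FOXO1 mRNA was measured by TaqMan qRT-PCR, normalised to ACTB, GAPDH and POLR2A, and fitted bidirectionally against DMSO.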

Read-out in test [8]: growth arrest and DNA damage 45 (GADD45A), GADD45A (gene 1647)
The test can be described thus: LTEA_HepaRG_GADD45A: Life Technologies and Expression Analysis (LTEA) Assay for growth arrest and DNA damage 45 (GADD45A) using HepaRG (AID 2283458). The note with it: mRNA level, 48 h; actives raise or lower the signal. In a few lines: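 Differentiated HepaRG cells were exposed in duplicate for 48 h in serum-free induction medium to 8-point half-log concentrations up to 100 uM in 0.5% DMSO. GADD45A mRNA was measured by TaqMan qRT-PCR, normalized to ACTB, GAPDH and POLR2A, with bidirectional fitting versus DMSO.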

Read-out in test [9]: Forkhead box O3 (FOXO3), FOXO3 (gene 2309)
Description: LTEA_HepaRG_FOXO3: Life Technologies and Expression Analysis (LTEA) Assay for Forkhead box O3 (FOXO3) using HepaRG (AID 2283459). Conditions: mRNA level, 48 h; actives raise or lower the signal. In a few lines: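 Differentiated human HepaRG cells in serum-free induction medium were exposed in duplicate for 48 h to eight half-log concentrations up to 100 uM in 0.5% DMSO. FOXO3 mRNA was quantified by qRT-PCR, normalized to ACTB, GAPDH and POLR2A, with bidirectional fitting versus DMSO.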

Read-out in test [10]: ABC Transporter (ABCB1), ABCB1 (gene 5243)
The test can be described thus: LTEA_HepaRG_ABCB1: Life Technologies and Expression Analysis (LTEA) Assay for ABC Transporter (ABCB1) using HepaRG (AID 2283460). The note with it: mRNA level, 48 h; actives raise or lower the signal. In outline:
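Differentiated human HepaRG cells, plated 48 h then switched to serum-free induction medium, were exposed in duplicate to eight half-log concentrations up to 100 uM in 0.5% DMSO for 48 h. ABCB1 mRNA was measured by TaqMan qRT-PCR, normalized to ACTB/GAPDH/POLR2A.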

Read-out in test [11]: ABC Transporter (ABCC3), ABCC3 (gene 8714)
The test can be described thus: LTEA_HepaRG_ABCC3: Life Technologies and Expression Analysis (LTEA) Assay for ABC Transporter (ABCC3) using HepaRG (AID 2283462). The note with it: mRNA level, 48 h; actives raise or lower the signal. In outline: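 Differentiated human HepaRG cells exposed 48 h in serum-free induction medium, 0.5% DMSO vehicle, 8-point half-log series to 100 uM in duplicate. ABCC3 mRNA by qRT-PCR, normalised to ACTB, GAPDH, POLR2A; bidirectional fit vs DMSO.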

Read-out in test [12]: ABC Transporter (ABCB11), ABCB11 (gene 8647)
The test can be described thus: LTEA_HepaRG_ABCB11: Life Technologies and Expression Analysis (LTEA) Assay for ABC Transporter (ABCB11) using HepaRG (AID 2283463). The note with it: mRNA level, 48 h; actives raise or lower the signal. In a few lines: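 Differentiated human HepaRG cells were exposed for 48 h in serum-free induction medium to eight half-log concentrations up to 100 uM in 0.5% DMSO. ABCB11 mRNA was quantified by qRT-PCR, normalized to ACTB, GAPDH and POLR2A, and fitted bidirectionally versus DMSO.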

Read-out in test [13]: ABC Transporter (ABCC2), ABCC2 (gene 1244)
The test can be described thus: LTEA_HepaRG_ABCC2: Life Technologies and Expression Analysis (LTEA) Assay for ABC Transporter (ABCC2) using HepaRG (AID 2283464). Conditions: mRNA level, 48 h; actives raise or lower the signal. In a few lines:
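Differentiated HepaRG cells in serum-free induction medium exposed 48 h to eight half-log concentrations up to 100 uM, 0.5% DMSO, in duplicate. ABCC2 mRNA measured by qRT-PCR (TaqMan, Fluidigm), normalized to ACTB, GAPDH and POLR2A. Fitted in both directions against DMSO.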

Read-out in test [14]: Broad substrate specificity ATP-binding cassette transporter ABCG2 (Homo sapiens) (UniProt Q9UNQ0)
Description: LTEA_HepaRG_ABCG2: Life Technologies and Expression Analysis (LTEA) Assay for ABC Transporter (ABCG2) using HepaRG (AID 2283465). The note with it: mRNA level, 48 h; actives raise or lower the signal. In outline: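 Differentiated HepaRG cells in serum-free induction medium were exposed for 48 h, in duplicate, to eight half-log concentrations up to 100 uM in 0.5% DMSO. ABCG2 mRNA was measured by TaqMan qRT-PCR, normalized to ACTB, GAPDH and POLR2A, and fitted bidirectionally versus DMSO.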

Read-out in test [15]: ATP-citrate lyase (ACLY), ACLY (gene 47)
The test can be described thus: LTEA_HepaRG_ACLY: Life Technologies and Expression Analysis (LTEA) Assay for ATP-citrate lyase (ACLY) using HepaRG (AID 2283466). The note with it: mRNA level, 48 h; actives raise or lower the signal. In a few lines: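 Differentiated human HepaRG cells in serum-free induction medium exposed 48 h, in duplicate, to eight half-log concentrations from 100 uM top in 0.5% DMSO; ACLY mRNA measured by qRT-PCR, normalized to ACTB, GAPDH, POLR2A, fitted bidirectionally versus DMSO.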

Read-out in test [16]: Bcl-2 (BAD) gene, BAD (gene 572)
The test can be described thus: LTEA_HepaRG_BAD: Life Technologies and Expression Analysis (LTEA) Assay for Bcl-2 (BAD) gene using HepaRG (AID 2283469). The note with it: mRNA level, 48 h; actives raise or lower the signal. In outline: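 Differentiated human HepaRG cells in serum-free induction medium were exposed in duplicate for 48 h to eight concentrations (top 100 uM, half-log steps, 0.5% DMSO). BAD mRNA was quantified by qRT-PCR normalised to ACTB, GAPDH and POLR2A, with bidirectional fitting versus DMSO.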

The nature of test [17]: CEETOX_H295R_TESTO: CeeTox H295R High-throughput Steroidogenesis Assay for Testosterone (TESTO) (AID 2283457). The note with it: actives raise or lower the signal. In outline: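 H295R adrenal cells, passage ≤10, exposed to chemicals for 48 h. Testosterone in medium measured by MTBE extraction and HPLC-MS/MS against a 7-point standard curve. Bidirectional fit versus DMSO; MTT viability checked in the same wells.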

Read-out in test [18]: growth arrest and DNA damage 45 (GADD45B), GADD45B (gene 4616)
Description: LTEA_HepaRG_GADD45B: Life Technologies and Expression Analysis (LTEA) Assay for growth arrest and DNA damage 45 (GADD45B) using HepaRG (AID 2283461). The note with it: mRNA level, 48 h; actives raise or lower the signal. In a few lines:
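Differentiated human HepaRG cells in serum-free induction medium exposed 48 h in duplicate to eight concentrations, top 100 uM, half-log steps, 0.5% DMSO. GADD45B mRNA by TaqMan qRT-PCR, normalized to ACTB, GAPDH, POLR2A; bidirectional fit versus DMSO.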

Read-out in test [19]: Peroxisomal acyl-coenzyme A oxidase 1 (ACOX1) gene, ACOX1 (gene 51)
The test can be described thus: LTEA_HepaRG_ACOX1: Life Technologies and Expression Analysis (LTEA) Assay for Peroxisomal acyl-coenzyme A oxidase 1 (ACOX1) gene using HepaRG (AID 2283467). Conditions: mRNA level, 48 h; actives raise or lower the signal. In a few lines:
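Differentiated human HepaRG cells were exposed in duplicate for 48 h in serum-free induction medium to eight half-log concentrations up to 100 uM in 0.5% DMSO. ACOX1 mRNA was then quantified by TaqMan qRT-PCR, normalized to ACTB, GAPDH and POLR2A.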

Molecules are shown by their SMILES. The source made the active and inactive calls. How the source made its calls: active means hit-call score of the fitted dose curve at least 0.9, where 1 is the maximum; inactive means score below 0.9.

By AC50 is commonly meant the midpoint of the concentration-response curve, whichever way the signal moves.

Chain of Broad substrate specificity ATP-binding cassette transporter ABCG2 (Homo sapiens) (Q9UNQ0 whole entry, looked up): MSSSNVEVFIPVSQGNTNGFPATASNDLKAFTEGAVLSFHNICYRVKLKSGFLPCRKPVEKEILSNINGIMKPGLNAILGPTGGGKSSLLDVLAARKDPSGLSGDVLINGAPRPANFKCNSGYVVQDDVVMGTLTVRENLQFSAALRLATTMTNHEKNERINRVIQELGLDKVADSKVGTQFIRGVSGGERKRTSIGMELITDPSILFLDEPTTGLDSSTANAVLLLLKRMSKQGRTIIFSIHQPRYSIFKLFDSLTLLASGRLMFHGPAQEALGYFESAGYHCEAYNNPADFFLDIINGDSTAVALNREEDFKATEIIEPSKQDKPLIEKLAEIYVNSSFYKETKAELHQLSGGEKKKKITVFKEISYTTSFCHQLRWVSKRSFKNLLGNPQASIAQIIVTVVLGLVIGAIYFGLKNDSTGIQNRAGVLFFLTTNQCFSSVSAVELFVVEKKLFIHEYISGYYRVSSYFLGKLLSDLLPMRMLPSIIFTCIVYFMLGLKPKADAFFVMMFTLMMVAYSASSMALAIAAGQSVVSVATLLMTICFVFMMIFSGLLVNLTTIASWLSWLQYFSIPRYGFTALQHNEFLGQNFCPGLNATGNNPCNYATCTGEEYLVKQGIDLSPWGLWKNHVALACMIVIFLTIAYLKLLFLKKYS

As to `CN(C)CCCN(C)CCCN(C)C`, the call in test [1], in test [2], in test [3], in test [4], in test [5] and in test [6] was inactive. Moreover, the molecule was called inactive in [7], in test [8], in [9], in [10], in test [11] and in test [12]. The molecule was called inactive in [13], in [14], in test [15] and in [16].

Regarding `CC1=C(C)S(=O)(=O)CCS1(=O)=O`, the AC50 in test [1] was 85.4 µM (active); in test [4] it was 90.9 µM (active); in test [5] it was 50 µM (active); in test [9], 14.7 µM (active); in [10], 50 µM (active); in test [18] it was 88.8 µM (active). Further, the AC50 in test [11] is 171 nM (active); in test [12] it was 81 µM (active). Besides, the outcome in test [2], in test [3], in test [6], in test [7], in test [17] and in test [8] was inactive. The molecule was called inactive in test [13], in test [14], in [15], in test [19] and in test [16].

The values are drawn from PubChem BioAssay (EPA / NIEHS).
